# PubChem BioAssay AID1159580 (chemical genetic matrix, 2015)
# The whole screen tested about 5,500 compounds, of which about 2,000 (36%) were called active. About 18% were inconclusive and are not listed. Some of the results follow. Values without a mark were called inactive. Rule as the data show it: active = normalized growth mostly below about 0.91 (no sharp cut-off); inconclusive = no clear call, values can overlap the other calls; inactive = mostly above about 0.92.
# Test: chemical genetic growth profiling, strain panel (AID 1159580);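 also: tested at 20 µM; growth read once vehicle control cultures reached saturation at 30 °C; 1 = growth at the plate median or of vehicle wells; lower values mean less growth of the strain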
# Settings: growth OD
smiles,measurement,setting,value
C[C@](N)(Cc1ccc(O)c(O)c1)C(=O)O,normalized growth,"S. cerevisiae deletion strains, locus YJR075W, strain HOC1, active compounds read low",1.01
same,normalized growth,"S. cerevisiae deletion strains, locus YKL009W, strain mrt4, active compounds read low",0.97
same,normalized growth,"S. cerevisiae deletion strains, locus YKL068W, active compounds read low",0.997
same,normalized growth,"S. cerevisiae deletion strains, locus YKL085W, strain MDH1 (second series), active compounds read low",0.983
same,normalized growth,"S. cerevisiae deletion strains, locus YKL085W, strain MDH1, active compounds read low",0.983
same,normalized growth,"S. cerevisiae deletion strains, locus YKL160W, strain elf1, active compounds read low",0.927
same,normalized growth,"S. cerevisiae deletion strains, locus YKL190W, strain CNB1, active compounds read low",0.951
same,normalized growth,"S. cerevisiae deletion strains, locus YKR001C, strain vps1, active compounds read low",0.979
same,normalized growth,"S. cerevisiae deletion strains, locus YKR026C, strain gcn3, active compounds read low",0.986
same,normalized growth,"S. cerevisiae deletion strains, locus YKR091W, strain srl3, active compounds read low",0.972
same,normalized growth,"S. cerevisiae deletion strains, locus YLL001W, strain dnm1, active compounds read low",0.914
same,normalized growth,"S. cerevisiae deletion strains, locus YLL026W, active compounds read low",0.984
same,normalized growth,"S. cerevisiae deletion strains, locus YLL041C, strain sdh2, active compounds read low",0.994
same,normalized growth,"S. cerevisiae deletion strains, locus YLR027C, strain aat2, active compounds read low",0.983
same,normalized growth,"S. cerevisiae deletion strains, locus YLR039C, strain RIC1, active compounds read low",0.975
same,normalized growth,"S. cerevisiae deletion strains, locus YLR058C, strain SHM2, active compounds read low",0.979
same,normalized growth,"S. cerevisiae deletion strains, locus YLR102C, strain apc9, active compounds read low",1
same,normalized growth,"S. cerevisiae deletion strains, locus YLR113W, strain HOG1, active compounds read low",1
same,normalized growth,"S. cerevisiae deletion strains, locus YLR221C, strain rsa3, active compounds read low",0.911
same,normalized growth,"S. cerevisiae deletion strains, locus YLR258W, strain gsy2, active compounds read low",0.959
same,normalized growth,"S. cerevisiae deletion strains, locus YLR262C, strain YPT6 (second series), active compounds read low",0.892
same,normalized growth,"S. cerevisiae deletion strains, locus YLR262C, strain YPT6, active compounds read low",0.878
same,normalized growth,"S. cerevisiae deletion strains, locus YLR268W, strain sec22, active compounds read low",1.06
same,normalized growth,"S. cerevisiae deletion strains, locus YLR320W, strain mms22, active compounds read low",0.944
same,normalized growth,"S. cerevisiae deletion strains, locus YLR330W, strain CHS5, active compounds read low",0.982
same,normalized growth,"S. cerevisiae deletion strains, locus YLR342W, strain FKS1 (second series), active compounds read low",0.861
same,normalized growth,"S. cerevisiae deletion strains, locus YLR342W, strain FKS1, active compounds read low",0.967
same,normalized growth,"S. cerevisiae deletion strains, locus YLR357W, strain rsc2, active compounds read low",0.92
same,normalized growth,"S. cerevisiae deletion strains, locus YLR370C, strain arc18, active compounds read low",0.945
same,normalized growth,"S. cerevisiae deletion strains, locus YLR371W, strain rom2, active compounds read low",0.983
same,normalized growth,"S. cerevisiae deletion strains, locus YLR384C, strain iki3, active compounds read low",0.981
same,normalized growth,"S. cerevisiae deletion strains, locus YLR418C, strain cdc73, active compounds read low",1
same,normalized growth,"S. cerevisiae deletion strains, locus YML016C, strain PPZ1, active compounds read low",0.957
same,normalized growth,"S. cerevisiae deletion strains, locus YML032C, strain rad52, active compounds read low",1.01
same,normalized growth,"S. cerevisiae deletion strains, locus YML120C, strain ndi1, active compounds read low",0.915
same,normalized growth,"S. cerevisiae deletion strains, locus YML124C, strain tub3, active compounds read low",0.993
same,normalized growth,"S. cerevisiae deletion strains, locus YMR058W, strain fet3, active compounds read low",0.944
same,normalized growth,"S. cerevisiae deletion strains, locus YMR078C, strain ctf18, active compounds read low",0.99
same,normalized growth,"S. cerevisiae deletion strains, locus YMR125W, strain sto1, active compounds read low",0.941
same,normalized growth,"S. cerevisiae deletion strains, locus YMR129W, active compounds read low",0.985
same,normalized growth,"S. cerevisiae deletion strains, locus YMR205C, strain PFK2, active compounds read low",0.983
same,normalized growth,"S. cerevisiae deletion strains, locus YMR223W, strain ubp8, active compounds read low",0.938
same,normalized growth,"S. cerevisiae deletion strains, locus YMR231W, strain pep5, active compounds read low",0.988
same,normalized growth,"S. cerevisiae deletion strains, locus YMR263W, strain SAP30, active compounds read low",1
same,normalized growth,"S. cerevisiae deletion strains, locus YMR307W, strain GAS1, active compounds read low",0.765
same,normalized growth,"S. cerevisiae deletion strains, locus YNL067W, strain RPL9B, active compounds read low",0.979
same,normalized growth,"S. cerevisiae deletion strains, locus YNL071W, strain lat1, active compounds read low",0.978
same,normalized growth,"S. cerevisiae deletion strains, locus YNL128W, strain TEP1, active compounds read low",0.896
same,normalized growth,"S. cerevisiae deletion strains, locus YNL153C, strain GIM3, active compounds read low",1.01
same,normalized growth,"S. cerevisiae deletion strains, locus YNL183C, strain NPR1, active compounds read low",0.976
same,normalized growth,"S. cerevisiae deletion strains, locus YNL209W, strain ssb2, active compounds read low",0.891 (active)
same,normalized growth,"S. cerevisiae deletion strains, locus YNL233W, strain BNI4, active compounds read low",0.972
same,normalized growth,"S. cerevisiae deletion strains, locus YNL248C, strain rpa49, active compounds read low",0.979
same,normalized growth,"S. cerevisiae deletion strains, locus YNL250W, strain rad50, active compounds read low",0.982
same,normalized growth,"S. cerevisiae deletion strains, locus YNL271C, strain bni1, active compounds read low",0.989
same,normalized growth,"S. cerevisiae deletion strains, locus YNL298W, strain CLA4, active compounds read low",0.999
same,normalized growth,"S. cerevisiae deletion strains, locus YNL307C, strain MCK1, active compounds read low",0.996
same,normalized growth,"S. cerevisiae deletion strains, locus YNL322C, strain KRE1 (second series), active compounds read low",0.96
same,normalized growth,"S. cerevisiae deletion strains, locus YNL322C, strain KRE1, active compounds read low",0.984
same,normalized growth,"S. cerevisiae deletion strains, locus YNR049C, strain mso1, active compounds read low",0.969
same,normalized growth,"S. cerevisiae deletion strains, locus YNR052C, strain pop2, active compounds read low",0.991
same,normalized growth,"S. cerevisiae deletion strains, locus YOL006C, strain TOP1, active compounds read low",0.529 (active)
same,normalized growth,"S. cerevisiae deletion strains, locus YOL012C, strain htz1",0.552
same,normalized growth,"S. cerevisiae deletion strains, locus YOL147C, strain pex11, active compounds read low",0.989
same,normalized growth,"S. cerevisiae deletion strains, locus YOR001W, strain rrp6, active compounds read low",1.02
same,normalized growth,"S. cerevisiae deletion strains, locus YOR061W, strain CKA2, active compounds read low",0.938
same,normalized growth,"S. cerevisiae deletion strains, locus YOR069W, strain VPS5, active compounds read low",0.991
same,normalized growth,"S. cerevisiae deletion strains, locus YOR070C, strain gyp1, active compounds read low",0.988
same,normalized growth,"S. cerevisiae deletion strains, locus YOR080W, strain dia2, active compounds read low",0.956
same,normalized growth,"S. cerevisiae deletion strains, locus YOR083W, strain WHI5, active compounds read low",0.919
same,normalized growth,"S. cerevisiae deletion strains, locus YOR106W, strain vam3, active compounds read low",0.885
same,normalized growth,"S. cerevisiae deletion strains, locus YOR136W, strain idh2, active compounds read low",0.99
same,normalized growth,"S. cerevisiae deletion strains, locus YOR144C, strain elg1, active compounds read low",1.01
same,normalized growth,"S. cerevisiae deletion strains, locus YOR184W, strain ser1, active compounds read low",0.998
same,normalized growth,"S. cerevisiae deletion strains, locus YOR231W, strain MKK1, active compounds read low",1.03
same,normalized growth,"S. cerevisiae deletion strains, locus YOR265W, strain rbl2, active compounds read low",0.956
same,normalized growth,"S. cerevisiae deletion strains, locus YOR270C, strain vph1, active compounds read low",0.965
same,normalized growth,"S. cerevisiae deletion strains, locus YOR290C, strain snf2, active compounds read low",0.86 (active)
same,normalized growth,"S. cerevisiae deletion strains, locus YOR316C, strain cot1, active compounds read low",1
same,normalized growth,"S. cerevisiae deletion strains, locus YPL051W, strain arl3, active compounds read low",0.947
same,normalized growth,"S. cerevisiae deletion strains, locus YPL055C, strain LGE1, active compounds read low",0.915
same,normalized growth,"S. cerevisiae deletion strains, locus YPL078C, strain atp4, active compounds read low",0.947
same,normalized growth,"S. cerevisiae deletion strains, locus YPL106C, strain sse1, active compounds read low",0.882
same,normalized growth,"S. cerevisiae deletion strains, locus YPL240C, strain hsp82, active compounds read low",0.979
same,normalized growth,"S. cerevisiae deletion strains, locus YPL241C, strain CIN2, active compounds read low",0.966
same,normalized growth,"S. cerevisiae deletion strains, locus YPL256C, strain CLN2, active compounds read low",1.08
same,normalized growth,"S. cerevisiae deletion strains, locus YPR119W, strain clb2, active compounds read low",0.993
same,normalized growth,"S. cerevisiae deletion strains, locus YPR141C, strain kar3, active compounds read low",0.987
same,normalized growth,"S. cerevisiae deletion strains, locus YPR163C, strain tif3, active compounds read low",1
same,normalized growth,"S. cerevisiae deletion strains, locus YPR167C, strain met16, active compounds read low",0.997
same,normalized growth,"S. cerevisiae deletion strains, strain wtn01, active compounds read low",1.01
same,normalized growth,"S. cerevisiae strains, strain wild type, active compounds read low",0.9 (active)
